# According to PubChem BioAssay (Tox21):
# Inconclusive results are not listed. Active and inactive are the calls of the source. Calls follow the shape of the dose curve; as a rule, active = well fitted activation curve with a large enough effect in the signal ratio in the repeat runs (not every such curve was filed as active); inconclusive = weak or mixed curves, or effect the other way; inactive = no such curve, though single readings can be large or run the other way; the % refers to the signal ratio.
# Biological target: Peroxisome proliferator-activated receptor gamma (Homo sapiens) (UniProt P37231)
# Assay: qHTS assay to identify small molecule agonists of the peroxisome proliferator-activated receptor gamma (PPARg) signaling pathway (AID 743094)
# Settings: HEK293H PPARg-UAS-bla, beta-lactamase FRET ratio, 17 h; series mostly up to 57 µM; activation: at the top concentration
# Description: U.S. Tox21 Program National Center for Advancing Translational Sciences [NCATS] NIH Chemical Genomics Center [NCGC] U.S. Environmental Protection Agency [EPA] National Institutes of Environmental Health Sciences [NIEHS] National Toxicology Program [NTP] U.S. Food and Drug Administration [FDA] Tox21 Assay Overview: The peroxisome proliferator-activated receptors (PPARs) are lipid-activated transcription factors of the nuclear receptor superfamily with three distinct subtypes namely PPAR alpha, PPAR delta (also called PPAR beta) and PPAR gamma (PPARg). All these subtypes heterodimerize with Retinoid X receptor (RXR) and these heterodimers regulate transcription of various genes. PPAR-gamma receptor (glitazone receptor) is involved in the regulation of glucose and lipid metabolism. To identify the compounds that activate PPAR-gamma signaling, GeneBLAzer PPAR gamma UAS-bla HEK293H cell line (Invitrogen, Carlsbad, CA, USA) containing a beta-lactamase reporter gene under control of the control of an upstream activator sequence (UAS) stably integrated into HEK293H cells was used to screen Tox21 compound library.
# Tox21 Assay Protocol Summary: PPARg-bla cells were dispensed at 3000 cells/6uL/well in 1536-well black wall/clear bottom plates using a Multidrop Combi (Thermo Fisher Scientific, Waltham, MA) dispenser. After the assay plates were incubated at 37C and 5% CO2 for 5 h, 23 nL of compounds dissolved in DMSO, positive controls or DMSO only was transferred to the assay plate by a Pintool station (Kalypsys, San Diego, CA). The assay plates were incubated at 37C for 17 h. After 1 uL of LiveBLAzerTM B/G FRET substrate was added using a Bioraptr Flying Reagent Dispenser (FRD) workstation (Beckman Coulter, Indianapolis, IN, USA), the plates were incubated at room temperature for 1 h, and fluorescence intensity was measured by an Envision plate reader (PerkinElmer, Shelton, CT).
# % is scaled to controls: 0 for no effect and ±100 for the full control effect.
# Chain of Peroxisome proliferator-activated receptor gamma (Homo sapiens) (P37231 whole entry, looked up): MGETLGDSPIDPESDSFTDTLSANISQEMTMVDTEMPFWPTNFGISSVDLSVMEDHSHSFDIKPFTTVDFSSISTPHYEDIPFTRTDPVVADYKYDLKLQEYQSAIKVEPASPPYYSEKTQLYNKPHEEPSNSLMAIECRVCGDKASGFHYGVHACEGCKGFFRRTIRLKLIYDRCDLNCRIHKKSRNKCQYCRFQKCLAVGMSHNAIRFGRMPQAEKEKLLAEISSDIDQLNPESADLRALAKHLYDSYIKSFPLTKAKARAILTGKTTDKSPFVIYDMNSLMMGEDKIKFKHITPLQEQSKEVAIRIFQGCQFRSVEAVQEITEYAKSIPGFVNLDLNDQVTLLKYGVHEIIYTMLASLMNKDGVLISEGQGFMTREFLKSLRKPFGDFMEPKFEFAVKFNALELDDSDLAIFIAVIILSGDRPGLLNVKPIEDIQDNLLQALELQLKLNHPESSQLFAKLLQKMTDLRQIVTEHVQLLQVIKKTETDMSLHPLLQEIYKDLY
SMILES,activation,outcome
CCN1CCC[C@H]1CNC(=O)c1cc(S(N)(=O)=O)ccc1OC,0.492% (inactive),–
C1CN(CCOCCN2CCOCC2)CCO1,-3.73% (inactive),–
CC(=O)CC(C)C,0.0255% (inactive),–
CCOC(=O)Nc1ccc(NCc2ccc(F)cc2)nc1N,–,inactive
CC/C=C\CCOC(C)=O,-3.7% (inactive),–
C1OCOCO1,-3.9% [at 78.9 µM] (inactive),–
COc1ccc2c(c1)c(CC(=O)OCC(=O)O)c(C)n2C(=O)c1ccc(Cl)cc1,-7.83% (inactive),–
CCOC(=O)c1ccc(C)cc1,-3.36% (inactive),–
O=C(O)c1ccccc1OP(=O)(O)O,2.09% (inactive),–
Nc1c2c(nc3ccccc13)CCCC2O (stereo not given),-0.187% (inactive),–
OC(CCN1CCCCC1)(c1ccccc1)C1CC2C=CC1C2 (stereo not given),–,inactive
N[C@@H](C(=O)N[C@@H]1C(=O)N2C(C(=O)O)=C(Cl)CS[C@H]12)c1ccccc1,0.453% (inactive),–
COC(=O)c1c(Cl)c(Cl)c(C(=O)OC)c(Cl)c1Cl,6.4% (inactive),–
COC(=O)[C@@H](N)Cc1ccc(O)c(O)c1,-0.48% (inactive),–
C=C[Si](OC(=C)C)(OC(=C)C)OC(=C)C,2.18% (inactive),–
CCO[Si](CCC1CCC2OC2C1)(OCC)OCC (stereo not given),-3.19% (inactive),–
C=C1CC[C@H]2C[C@@H]1C2(C)C,-9.25% (inactive),–
NS(=O)(=O)c1ccc(C(=O)O)cc1,1.71% (inactive),–
NS(=O)(=O)c1cc2c(cc1Cl)NC(C1CC3C=CC1C3)NS2(=O)=O (stereo not given),1.06% (inactive),–
C[C@H]1C[C@@H](O)CC(C)(C)C1,-0.517% (inactive),–

SMILES,activation,outcome
CC1(C)C(O)C(C)(C)C1O (stereo not given),-0.672% (inactive),–
NC(=O)c1ccc([N+](=O)[O-])cc1,-1.94% (inactive),–
O=S(O)CO,–,inactive
O=C1CC2CC1C1CCCC21 (stereo not given),-6.38% (inactive),–
COC(=O)c1ccc(C)cc1C1=NC(C)(C(C)C)C(=O)N1 (stereo not given),-0.707% (inactive),–
CC(C)NC(=O)NC(C)C,6.61% (inactive),–
CCCc1cc(C(N)=S)ccn1,0.0788% (inactive),–
CCCCC/C=C\CCC=O,0.256% (inactive),–
C=C(C)CS(=O)(=O)O,6.5% (inactive),–
CCOC(=O)C(=O)OCC,2.72% (inactive),–
Nc1ccccc1S(=O)(=O)O,-1.07% (inactive),–
C[N+](C)(C)CC(O)CC(=O)[O-] (stereo not given),1.92% (inactive),–
O=[N+]([O-])c1ccc(F)cc1F,0.0499% [at 78.9 µM] (inactive),–
Cc1cc(O)cc2c1O[C@](C)(CCC[C@H](C)CCC[C@H](C)CCCC(C)C)CC2,7.6% (inactive),–
Cc1cccn2c(=O)c(-c3nnn[nH]3)cnc12,4.31% (inactive),–
COC(=O)NN,-9.1% [at 78.9 µM] (inactive),–
CC1=CC(C)C(C=O)CC1 (stereo not given),-1.56% (inactive),–
O=Cc1cccc([N+](=O)[O-])c1,-4.77% (inactive),–
CN1C(=O)N(C)C(O)C1O (stereo not given),-2.81% (inactive),–
CCc1nccnc1CC,-0.226% [at 26.2 µM] (inactive),–
